# Assay results: PubChem BioAssay (NCATS)
# Where “and” joins values, the source holds several entries; their conditions need not be identical. Identical values can stand only once. Records with an inconclusive call do not appear. A call without a number means that no potency is given here. Calls of active or inactive are those of the source. Unless noted, calls come from the whole dose curve; as a rule, active = well fitted curve in the direction sought with a large enough effect; inconclusive = small, poorly fitted or top-dose-only effect, or another doubt; inactive = no such curve, though single readings can be large; an effect the other way counts as inactive or inconclusive.
# Legend:
# [1] = molecular target: phosphoglycerate mutase (Leishmania major) (UniProt Q4Q090); test: qHTS Validation Assay to Find Inhibitors of Phosphoglycerate Mutase (AID 504548); details: biochemical enzyme activity; Potency: inhibition qHTS; series mostly up to 57.5 µM
# Outline: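 Lm PGAM at 1.25 nM final with substrate in 100 mM TEA pH 7.6, 5 mM MgCl2, 0.01% Tween-20; 45 min at room temperature. Kinase-GloPlus added, 10 min, end-point luminescence read.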
# [2] = Inducers of the Endoplasmic Reticulum Stress Response (ERSR) in human glioma: Validation (AID 504836); details: human glioma cells, ER stress response reporter; series mostly up to 38.3 µM
# Outline: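 Stably transfected U87-MG glioma cells carrying a GRP78-based luciferase sensor; 16 h compound incubation. Luminescence end-point read 10 min after Bright-Glo addition at room temperature.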
# [3] = qHTS for Inhibitors of ATXN expression: Validation of Cytotoxic Assay (AID 588349); details: cytotoxicity counter-screen for ATXN expression inhibitors, cell viability; series mostly up to 57.1 µM; note: potency is the fitted concentration of half-maximal effect
# Outline: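 Titrated compounds are added to cultured HEK293 cells, which are then held at 37 degrees C for 72 hr; loss of intracellular ATP, measured with CellTiter Glo, indicates toxicity.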
# [4] = molecular target: Ubiquitin carboxyl-terminal hydrolase 1 (Homo sapiens) (UniProt O94782); test: Inhibitors of USP1/UAF1: Pilot qHTS (AID 504865); details: purified USP1/UAF1, Ub-rhodamine cleavage fluorescence; series mostly up to 114 µM; note: nearly all actives have a fitted effect of over 35% in size; note: potency is the fitted concentration of half-maximal effect
# Outline: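 Enzyme-free wells gave the negative control, while test wells held 1nM USP1/UAF1 preincubated with compound for 15 min at room temperature. Ub-Rho at 150nM final started the reaction, and fluorescence at 480/540 nm was recorded kinetically.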
# [5] = molecular target: Phosphoglycerate kinase, glycosomal (Trypanosoma brucei brucei) (UniProt P07378); test: qHTS Validation Assay to Find Inhibitors of Phosphoglycerate Kinase (AID 504547); details: enzymatic PGK inhibition, coupled luminescence read-out; series mostly up to 57.5 µM
# Outline: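 Compounds are pinned into the substrate/PGK mixture, and GAPDH (100nM final) is added to start the reaction by producing 1,3-BPG. After 60 minutes at room temperature, Kinase-Glo Plus is added and luminescence is measured 10 minutes later.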
# [6] = qHTS for Inhibitors of ATXN expression: Validation (AID 588378); details: cell-based ATXN2 expression reporter assay, luminescence; series mostly up to 57.1 µM; note: nearly all actives have a fitted effect of over 75% in size; note: potency is the fitted concentration of half-maximal effect
# Outline: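 After a 2 h attachment and 24 h compound incubation, HEK293-ATXN2-FFLuc wells are read for fluorescence at 405 nm excitation/525 nm emission as a viability measure, then for Bright-Glo luminescence reflecting ATXN2 expression.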
# [7] = molecular target: Peptidyl-prolyl cis-trans isomerase NIMA-interacting 1 (Homo sapiens) (UniProt Q13526); test: qHTS Validation Assay to Find Inhibitors of Pin1 (AID 504536; active = well fitted inhibition curve with a large enough effect in the polarisation, with a control signal flat, not every such curve was filed as active; the % refers to the polarisation); details: Pin1 fluorescence polarization peptide binding assay; series mostly up to 57.5 µM
# Outline: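 Fluorescence polarization competition: compounds (titration) displace HiFluor-488-labeled Pin1-1b peptide from Pin1 (0.3 uM final) in pH 7.5 HEPES buffer with DTT, 10 min at room temperature; %Activity normalized to no-enzyme wells, curves fitted.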
# [8] = molecular target: DNA dC->dU-editing enzyme APOBEC-3G (Homo sapiens) (UniProt Q9HC16); test: qHTS for inhibitors of Vif-A3G interactions: Validation (AID 588379); details: Vif-A3G protein interaction assay; series mostly up to 46.1 µM
# Outline: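 Yellow fluorescence (Ex 488, Em 500-530) of Vif-coexpressing HeLa A3G-eYFP cells, scanned by Acumen cytometer, reports blocked A3G degradation. Cells plated at 700/well overnight at 37 deg C before compound addition, then a further overnight compound incubation at 37 deg C.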
# Sequence of Peptidyl-prolyl cis-trans isomerase NIMA-interacting 1 (Homo sapiens) (Q13526 whole entry, looked up): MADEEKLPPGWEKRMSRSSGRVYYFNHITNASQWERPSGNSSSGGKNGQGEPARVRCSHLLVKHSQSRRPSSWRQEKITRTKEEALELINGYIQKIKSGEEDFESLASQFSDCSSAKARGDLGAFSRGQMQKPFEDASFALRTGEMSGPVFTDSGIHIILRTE
# Sequence of phosphoglycerate mutase (Leishmania major) (Q4Q090 1-553): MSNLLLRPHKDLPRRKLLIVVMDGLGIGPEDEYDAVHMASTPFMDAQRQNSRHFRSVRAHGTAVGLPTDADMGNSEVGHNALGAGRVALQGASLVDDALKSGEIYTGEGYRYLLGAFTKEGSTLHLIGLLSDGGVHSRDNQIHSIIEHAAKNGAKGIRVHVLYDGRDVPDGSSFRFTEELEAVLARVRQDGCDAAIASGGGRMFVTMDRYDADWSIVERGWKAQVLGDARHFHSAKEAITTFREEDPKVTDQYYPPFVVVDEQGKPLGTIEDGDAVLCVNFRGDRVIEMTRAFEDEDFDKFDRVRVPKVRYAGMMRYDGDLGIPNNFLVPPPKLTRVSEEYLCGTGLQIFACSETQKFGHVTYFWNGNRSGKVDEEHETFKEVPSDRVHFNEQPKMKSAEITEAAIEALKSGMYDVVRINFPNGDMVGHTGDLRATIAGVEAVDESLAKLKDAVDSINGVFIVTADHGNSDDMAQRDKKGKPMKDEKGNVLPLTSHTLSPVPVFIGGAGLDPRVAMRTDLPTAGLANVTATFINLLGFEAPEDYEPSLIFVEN
# Sequence of Ubiquitin carboxyl-terminal hydrolase 1 (Homo sapiens) (O94782 whole entry, looked up): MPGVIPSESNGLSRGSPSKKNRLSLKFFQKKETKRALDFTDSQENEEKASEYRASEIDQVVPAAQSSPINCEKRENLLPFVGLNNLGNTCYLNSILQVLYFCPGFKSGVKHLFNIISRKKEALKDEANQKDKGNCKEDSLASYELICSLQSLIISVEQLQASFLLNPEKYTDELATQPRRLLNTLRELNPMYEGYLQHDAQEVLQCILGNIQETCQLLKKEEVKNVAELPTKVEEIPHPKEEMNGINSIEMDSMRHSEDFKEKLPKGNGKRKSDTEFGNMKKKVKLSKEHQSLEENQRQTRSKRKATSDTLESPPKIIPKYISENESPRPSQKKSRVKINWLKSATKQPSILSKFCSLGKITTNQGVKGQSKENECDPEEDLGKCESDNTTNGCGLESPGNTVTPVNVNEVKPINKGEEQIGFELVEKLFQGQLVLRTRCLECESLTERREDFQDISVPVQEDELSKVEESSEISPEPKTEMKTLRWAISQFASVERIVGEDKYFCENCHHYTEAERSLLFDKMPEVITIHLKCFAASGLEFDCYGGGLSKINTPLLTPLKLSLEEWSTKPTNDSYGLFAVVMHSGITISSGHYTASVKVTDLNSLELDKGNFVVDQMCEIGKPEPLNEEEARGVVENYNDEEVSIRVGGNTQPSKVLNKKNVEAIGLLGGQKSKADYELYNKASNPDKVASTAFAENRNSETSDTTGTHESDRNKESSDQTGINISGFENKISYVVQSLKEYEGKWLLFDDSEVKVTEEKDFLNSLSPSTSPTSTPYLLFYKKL
# Sequence of Phosphoglycerate kinase, glycosomal (Trypanosoma brucei brucei) (P07378 whole entry, looked up): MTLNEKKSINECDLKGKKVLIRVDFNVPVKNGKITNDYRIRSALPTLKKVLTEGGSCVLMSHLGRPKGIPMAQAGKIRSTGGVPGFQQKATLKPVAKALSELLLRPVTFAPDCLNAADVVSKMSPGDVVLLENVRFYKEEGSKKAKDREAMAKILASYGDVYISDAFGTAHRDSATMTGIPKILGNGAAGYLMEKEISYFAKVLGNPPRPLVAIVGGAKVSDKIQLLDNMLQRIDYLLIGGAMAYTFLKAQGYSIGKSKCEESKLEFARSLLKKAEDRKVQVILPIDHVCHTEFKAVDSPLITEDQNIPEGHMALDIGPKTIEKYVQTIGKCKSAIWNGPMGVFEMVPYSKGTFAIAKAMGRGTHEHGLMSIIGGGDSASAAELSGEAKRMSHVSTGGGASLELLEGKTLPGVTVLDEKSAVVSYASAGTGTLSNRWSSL
# Sequence of DNA dC->dU-editing enzyme APOBEC-3G (Homo sapiens) (Q9HC16 whole entry, looked up): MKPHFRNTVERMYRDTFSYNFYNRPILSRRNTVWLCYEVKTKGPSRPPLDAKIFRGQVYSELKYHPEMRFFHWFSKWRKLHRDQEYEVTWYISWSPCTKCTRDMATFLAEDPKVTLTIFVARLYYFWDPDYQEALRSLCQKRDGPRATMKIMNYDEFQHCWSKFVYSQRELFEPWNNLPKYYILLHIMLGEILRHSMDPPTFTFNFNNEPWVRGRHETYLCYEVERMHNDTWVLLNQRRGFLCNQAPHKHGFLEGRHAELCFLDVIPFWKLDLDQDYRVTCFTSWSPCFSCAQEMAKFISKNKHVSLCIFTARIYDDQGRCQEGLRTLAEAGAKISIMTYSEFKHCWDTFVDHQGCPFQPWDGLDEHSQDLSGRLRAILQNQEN
compound,measurement,setting,value
CN1CC[C@@]2(C)c3cc(O)ccc3N(C)C12 (some centres undefined),Potency,[1],inactive
same,outcome,[2],inactive
same,Potency,[3],28.2 µM (active)
[N-]=[N+]=CC(=O)OCC(N)C(=O)O (centres undefined),Potency,[4],inactive
O=P(O)(O)C(Cl)(Cl)P(=O)(O)O,outcome,[2],inactive
same,Potency,[4],inactive
CCn1cnc2c(Nc3cccc(Cl)c3)nc(N[C@@H]3CCCC[C@@H]3N)nc21,Potency,[5],inactive
same,Potency,[1],inactive
same,Potency,[4],inactive
O[C@H]1[C@H]2[C@H](O)CCCN2C[C@H]1O,Potency,[4],inactive
C=CCN1C[C@@H](C)N([C@H](c2ccc(C(=O)N(CC)CC)cc2)c2cccc(OC)c2)C[C@@H]1C,Potency,[1],inactive
same,outcome,[2],inactive
same,Potency,[4],inactive
same,Potency,[3],inactive
CCC1(c2ccccc2)C(=O)NC(=O)N(C(=O)c2ccccc2)C1=O (centres undefined),Potency,[4],inactive
C=CCN1CC[C@]23c4c5ccc(O)c4O[C@@H]2/C(=N/N=C2\CC[C@@]4(O)C6Cc7ccc(O)c8c7[C@@]4(CCN6CC=C)[C@@H]2O8)CC[C@@]3(O)C1C5,Potency,[1],inactive
same,outcome,[2],inactive
same,Potency,[4],inactive
same,Potency,[6],20 µM (active)
C[N+]1(C)CCCCC1COC(=O)C(O)(c1ccccc1)c1ccccc1 (centres undefined),Potency,[4],inactive
CCC1(c2ccccc2)C(=O)NC(=O)NC1=O,Potency,[4],inactive
CC(Cc1ccccc1)NC=O (centres undefined),Potency,[4],inactive
O=C1C=CC(=O)C=C1,Potency,[7],inactive
same,outcome,[2],inactive
same,Potency,[4],inactive
same,Potency,[3],inactive
same,Potency,[6],inactive
N#CC1(N2CCCCC2)CCCCC1,Potency,[4],inactive
CCN(CC)C(=O)/C(Cl)=C(\C)OP(=O)(OC)OC,Potency,[4],inactive
CC1OC1P(=O)(O)O (centres undefined),outcome,[2],inactive
same,Potency,[4],inactive
CC(C)CC(NP(=O)(O)O[C@@H]1O[C@@H](C)[C@H](O)[C@@H](O)[C@H]1O)C(=O)NC(Cc1c[nH]c2ccccc12)C(=O)O (some centres undefined),outcome,[2],inactive
Oc1ccc2c3c1O[C@H]1c4[nH]c5ccccc5c4C[C@@]4(O)C(C2)N(CC2CC2)CCC314 (some centres undefined),Potency,[7],inactive
same,Potency,[1],inactive
same,outcome,[2],inactive
same,Potency,[6],17.8 µM (active)
CC(=O)c1c(O)c(C)c(O)c(Cc2c(O)c3c(c(C(=O)/C=C/c4ccccc4)c2O)OC(C)(C)C=C3)c1O,Potency,[5],inactive
same,Potency,[1],inactive
same,outcome,[2],inactive
same,Potency,[4],79.4 µM (active) and 56.2 µM (active)
same,outcome,[8],inactive
CNC(=O)OCC[N+](C)(C)C,Potency,[4],inactive
CN1CCc2cc(O)cc3c2[C@H]1Cc1ccc(O)c(O)c1-3,Potency,[7],inactive
same,outcome,[2],inactive
same,Potency,[4],inactive
same,Potency,[3],inactive
CCCN1CCc2cc(O)cc3c2[C@H]1Cc1ccc(O)c(O)c1-3,Potency,[7],inactive
same,outcome,[2],inactive
same,Potency,[4],inactive
CNC(=O)Oc1ccccc1C(=O)Nc1ccccc1,Potency,[4],inactive
Cc1c2ccncc2c(C)c2c1[nH]c1ccccc12,Potency,[7],inactive
same,Potency,[1],inactive
same,outcome,[2],inactive
same,Potency,[3],inactive
CCCN(CCC)C1CCc2cccc(O)c2C1 (centres undefined),Potency,[1],inactive
same,outcome,[2],inactive
same,Potency,[4],inactive
same,Potency,[3],inactive
same,Potency,[6],inactive
CC(=O)OC1CN2CCC1CC2 (centres undefined),Potency,[4],inactive
c1cc2c(c(NC3=NCCN3)c1)CCCC2,Potency,[4],inactive
C[N+]1(C)CCC(OC(=O)C(c2ccccc2)c2ccccc2)CC1,outcome,[2],inactive
CCOc1ccc2c3c1O[C@H]1[C@@H](O)C=C[C@H]4[C@@H](C2)N(C)CC[C@@]341,Potency,[4],inactive
CNC1(c2ccccc2Cl)CCCCC1=O (centres undefined),Potency,[4],inactive
c1ccc2sc(SNC3CCCCC3)nc2c1,Potency,[4],inactive
O=Cc1ccco1,Potency,[4],inactive
CCC1(CC)C(=O)NC(=O)N(C)C1=O,Potency,[4],inactive
Clc1ccc(Cl)cc1,Potency,[4],inactive
O=c1[nH]c(=O)n(Cl)c(=O)n1Cl,Potency,[4],inactive
C/C(=C\c1csc(C)n1)[C@@H]1C[C@@H]2O[C@]2(C)CCC[C@H](C)[C@H](O)[C@@H](C)C(=O)C(C)(C)[C@@H](O)CC(=O)O1,Potency,[4],inactive
O=C(CS(=O)C(c1ccccc1)c1ccccc1)NO (centres undefined),Potency,[4],inactive
CN1[C@@H]2CC[C@H]1CC(OC1c3ccccc3CCc3ccccc31)C2 (some centres undefined),Potency,[4],inactive
CC(C)(C)c1cc(O)ccc1O,Potency,[4],inactive
Oc1cc(Cl)c(Cl)cc1Cl,Potency,[4],inactive
CCCC(C)(COC(N)=O)COC(=O)NC1CC1 (centres undefined),Potency,[4],inactive
c1csc(C2(N3CCCCC3)CCCCC2)c1,Potency,[4],inactive
CCC1C(C)=NN=C(c2ccc(OC)c(OC)c2)c2cc(OC)c(OC)cc21 (centres undefined),Potency,[4],inactive
CN1c2ccccc2C(NCCCCCCC(=O)O)c2ccc(Cl)cc2S1(=O)=O (centres undefined),Potency,[4],inactive
OC(c1ccccc1)(c1ccccc1)C1CN2CCC1CC2 (centres undefined),Potency,[4],inactive
O=C(OCCN1CCCCC1)C(O)(c1ccccc1)c1ccccc1,Potency,[4],inactive
CCC1(C)CC(=O)NC(=O)C1,Potency,[4],inactive
NCC(O)c1cccc(O)c1 (centres undefined),Potency,[4],inactive
CCCCCl,Potency,[4],inactive
O=S(=O)(O)c1cc(O)ccc1O,Potency,[4],inactive
